According to PubChem BioAssay AID1159580 (chemical genetic matrix, 2015):
Where “and” joins values, the source holds several entries; their conditions need not be identical. Equal entries are not always repeated. About 2,000 (36%) of roughly 5,500 compounds were called active. Not shown: some 18% with an inconclusive outcome. Rule as the data show it: active = normalized growth mostly below about 0.91 (no sharp cut-off); inconclusive = no clear call, values can overlap the other calls; inactive = mostly above about 0.92. The list shows a part of the results.

Test: chemical genetic growth profiling, strain panel (AID 1159580);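 also: tested at 20 µM; growth read once vehicle control cultures reached saturation at 30 °C; 1 = growth at the plate median or of vehicle wells; lower values mean less growth of the strain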
Conditions: S. cerevisiae deletion strains, growth OD

Measured: normalized growth

C1CCN2C[C@@H]3C[C@H](CN4CCCC[C@@H]34)[C@H]2C1
inactive: locus YAL013W, strain DEP1, hits give low values 1.04 | locus YAL021C, strain ccr4, hits give low values 0.995 | locus YAL026C, strain drs2, hits give low values 1.02 | locus YAL030W, strain snc1, hits give low values 1.01 | locus YBL061C, strain skt5, hits give low values 0.999 | locus YBR009C, strain hhf1, hits give low values 1 | locus YBR021W, strain FUR4, hits give low values 1.02 | locus YBR023C, strain chs3, hits give low values 1.01 | locus YBR171W, strain sec66, hits give low values 1.01 | locus YBR229C, strain ROT2, hits give low values 0.999 | locus YBR231C, strain swc5, hits give low values 1.03 | locus YBR279W, strain paf1, hits give low values 1.01 | locus YCL011C, strain gbp2, hits give low values 1 | locus YCL016C, strain dcc1, hits give low values 0.991 | locus YCL029C, strain bik1, hits give low values 0.995 | locus YCL061C, strain MRC1, hits give low values 1.01 | locus YCL069W, strain vba3, hits give low values 1.01 | locus YCR088W, strain abp1, hits give low values 1.01 | locus YDL005C, strain med2, hits give low values 1.02 | locus YDL035C, strain GPR1, hits give low values 1.02 | locus YDL040C, strain nat1, hits give low values 1 | locus YDL074C, strain BRE1, hits give low values 1.01 | locus YDL101C, strain DUN1, hits give low values 1.01 | locus YDL134C, strain PPH21, hits give low values 1 | locus YDL185W, strain tfp1, hits give low values 1 | locus YDL192W, strain arf1, hits give low values 1.01 | locus YDR001C, strain nth1, hits give low values 1.01 | locus YDR069C, strain doa4, hits give low values 1.01 | locus YDR101C, strain arx1, hits give low values 1 | locus YDR137W, strain rgp1, hits give low values 1.01 | locus YDR150W, strain NUM1, hits give low values 1.01 | locus YDR159W, strain sac3, hits give low values 1.05 | locus YDR162C, strain NBP2, hits give low values 1.01 | locus YDR195W, strain ref2 0.996 | locus YDR297W, strain sur2, hits give low values 1.03 | locus YDR318W, strain mcm21, hits give low values 1.01 | locus YDR334W, strain swr1, hits give low values 1.01 | locus YDR335W, strain msn5, hits give low values 1.01 | locus YDR388W, hits give low values 0.994 | locus YDR392W, strain spt3, hits give low values 1.02 | locus YDR502C, strain sam2, hits give low values 1.01 | locus YEL003W, strain gim4, hits give low values 1.01 | locus YEL037C, strain rad23, hits give low values 0.994 | locus YEL061C, strain CIN8 (second series), hits give low values 1.01 | locus YEL061C, strain CIN8, hits give low values 1 | locus YER015W, strain faa2, hits give low values 1 | locus YER016W, strain bim1, hits give low values 1 | locus YER110C, hits give low values 0.999 | locus YER111C, strain swi4, hits give low values 0.993 | locus YER155C, strain BEM2 (second series), hits give low values 1.04 | locus YER155C, strain BEM2, hits give low values 1.01 | locus YER167W, strain BCK2, hits give low values 1.03 | locus YFR010W, strain ubp6, hits give low values 1.02 | locus YGL078C, strain dbp3, hits give low values 1 | locus YGL086W, strain mad1, hits give low values 1.01 | locus YGL167C, strain pmr1, hits give low values 1 | locus YGL173C, strain kem1, hits give low values 1.02 | locus YGL227W, strain vid30, hits give low values 1.01 | locus YGL240W, strain doc1, hits give low values 1.04 | locus YGL248W, strain PDE1, hits give low values 1 | locus YGL253W, strain hxk2, hits give low values 1 | locus YGR135W, strain pre9, hits give low values 0.996 | locus YGR252W, strain gcn5, hits give low values 1.02 | locus YHR013C, strain ard1, hits give low values 1.01 | locus YHR027C, strain rpn1, hits give low values 1.01 | locus YHR030C, strain SLT2, hits give low values 1.01 and 1.07 | locus YHR079C, strain IRE1 (second series), hits give low values 1 | locus YHR079C, strain IRE1, hits give low values 1.03 | locus YHR094C, strain hxt1, hits give low values 0.995 | locus YHR129C, strain ARP1, hits give low values 1.01 | locus YHR142W, strain chs7, hits give low values 1 | locus YHR200W, strain rpn10, hits give low values 1 | locus YIL066C, strain RNR3, hits give low values 1.03 | locus YIL073C, strain SPO22, hits give low values 1.02 | locus YIL125W, strain kgd1, hits give low values 1 | locus YIR030C, strain dcg1, hits give low values 1 | locus YJL092W, strain hpr5, hits give low values 1 | locus YJL095W, strain BCK1 (second series), hits give low values 1.01 | locus YJL095W, strain BCK1, hits give low values 1.02 and 1.04 | locus YJL115W, strain asf1, hits give low values 0.993 | locus YJL129C, strain trk1, hits give low values 1 | locus YJL134W, strain LCB3, hits give low values 1.01 | locus YJL154C, strain vps35, hits give low values 1 | locus YJL164C, strain tpk1, hits give low values 0.997 | locus YJL166W, strain qcr8, hits give low values 1.01 | locus YJL168C, strain set2, hits give low values 1 | locus YJL187C, strain SWE1 (second series), hits give low values 1.01 | locus YJL187C, strain SWE1, hits give low values 0.991 | locus YJR043C, strain POL32, hits give low values 1.01
